Source: PubChem BioAssay
In the library only some 1.5% were active in any assay of this set; here they are far more common.
Mac1 fbg inh: inhibitors of CD11b/CD18 adhesion to fibrinogen, primary screen, K562 cells, luminescence | inhibition, % at 10 µM | ATPlite luminescence; Mn2+ added to activate the integrin | Integrin beta-2 (Homo sapiens) + Integrin alpha-M (Homo sapiens), P05107+P11215 | 93,000 tested, 0.54% active;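 active means primary inhibition of 50% or more at 10 µM, then 40% or more on retest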
HePTP inhibitor: inhibitors of human HePTP phosphatase, primary screen, biochemical, absorbance, leukemia target; Tyrosine-protein phosphatase non-receptor type 7 (Homo sapiens), P35236; AID 521, 2006; 110,000 tested, 0.64% active; inhibition, % at 20 µM; recombinant HePTP phosphatase activity, OD absorbance; in the data active means inhibition above about 50%;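 further: plate controls were vehicle for no effect and reference inhibitor for full effect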
Target sequence (P35236 whole entry, looked up): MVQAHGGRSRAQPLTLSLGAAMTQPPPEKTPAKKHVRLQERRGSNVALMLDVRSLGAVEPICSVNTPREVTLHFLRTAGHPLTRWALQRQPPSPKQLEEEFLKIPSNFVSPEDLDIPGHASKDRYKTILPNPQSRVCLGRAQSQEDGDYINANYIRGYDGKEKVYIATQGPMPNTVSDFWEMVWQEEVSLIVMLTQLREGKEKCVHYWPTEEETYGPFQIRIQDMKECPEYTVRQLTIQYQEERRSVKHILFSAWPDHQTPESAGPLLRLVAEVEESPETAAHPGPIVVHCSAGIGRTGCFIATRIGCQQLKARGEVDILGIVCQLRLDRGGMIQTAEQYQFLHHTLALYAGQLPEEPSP
Mac1 fbg enh: enhancers of CD11b/CD18 adhesion to fibrinogen, primary screen, K562 cells, luminescence. 93,000 tested, 0.07% active. activation, % at 10 µM. ATPlite luminescence. AID 1499, 2009. Integrin beta-2 (Homo sapiens) + Integrin alpha-M (Homo sapiens), P05107+P11215;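 active means 10 µM primary screen giving 50% or more activity, confirmed by 40% or more on retest at that dose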
PLAP activator: PLAP enzyme activators, biochemical, luminescence, HTS; activation fold at 20 µM; 96,000 tested, 1.2% active; purified PLAP enzyme, luminescent substrate read-out; active compounds read high; AID 696, 2007; in the data active means activation fold above about 2
Starred values were filed as active, the others as inactive; / = not tested or not shown; ! = not active in a repeat.

SMILES	Mac1 fbg inh	HePTP inhibitor	Mac1 fbg enh	PLAP activator
Cc1ccc(-c2nn3c(C)nnc3s2)cc1NC(=O)c1ccc(-c2cccc(Cl)c2)o1	-15	-10	88*	1.6
C=CCN1C(=O)/C(=C\c2ccc(-c3ccc([N+](=O)[O-])cc3)o2)C(=O)NC1=S	/	102*	/	/
Cc1cccc(NC(c2ccc(O)cc2)c2ccc3ccc(C)nc3c2O)n1 (centres undefined)	-20	/	0	2.8*
O=C(N/N=C/c1cc(Cl)cc([N+](=O)[O-])c1O)c1ccc2c(c1)OCO2	/	103*	/	/
CCOc1ccc2c(c1)-c1c(ssc1=S)C(C)(C)N2C(=O)CC	/	-8	/	/
NS(=O)(=O)c1ccc(NCc2ccccc2OCc2ccc(F)cc2)cc1	65*	/	-6	/
COc1ccc(C2C(C(=O)OCC(=O)Nc3ccc(C)cc3)CCC(=O)N2c2ccc(OC)cc2)cc1 (centres undefined)	-43	/	0	2.4*
Cc1cccc(NC(=S)NNC(=O)c2ccccc2OC(F)F)c1	-1	/	3	1.4
Oc1[nH]c2ccccc2c1C1=NCCCC1	-6	11	-4	1
CCCCCN1C(=O)/C(=C2\SC(=S)N(NC(C)=O)C2=O)c2ccccc21	/	-4	/	/
Cc1cccc(OCC(=O)Nc2ccc(Cl)cc2C(F)(F)F)c1	/	2	/	/
Cc1cc(Cl)cc(C)c1OCCCCNCCO	/	105*	/	/
Cc1cc(-c2ccccc2)c2nncn2n1	8	78*!	0	1.1
COc1cc(C(=O)O)c(-n2c(C)ccc2C)cc1OC	/	41	/	/
O=C(C1CCN(CCCc2ccccc2)CC1)N1CCCCC1	2	/	0	1.5
COc1ccc(-c2cc(C(=O)Nc3nc4ccc(S(C)(=O)=O)cc4s3)c3ccccc3n2)cc1OC	/	2	/	/
CCOc1ccc(-c2nnc(NC(=O)Nc3ccccc3)s2)cc1	/	-4	/	/
CC(C)(C)n1ncc2c(=O)n(Cc3c(F)cccc3Cl)cnc21	5	/	0	1.1
Cc1ccc(C(=O)NNC(=O)C2CCN(Cc3ccccc3)CC2)cc1	21	/	-1	2.1*
O=C(Nc1ccccc1N1CCOCC1)c1ccccc1NS(=O)(=O)c1ccc(F)c(F)c1	75*	/	-4	1.1
C=CCn1c(C)cc(C(=O)CSc2n[nH]c(N)n2)c1C	-4	/	-6	2.7*
Cc1onc(-c2c(Cl)cccc2Cl)c1C(=O)NC1CCCC1	/	-13	/	/
Cc1nnc(SCC(=O)N2CC(=O)Nc3ccccc32)n1C	-20	/	-5	0.9
CCOC(=O)c1ccc(CSc2n[nH]c(C)n2)o1	-5	-12	0	2*
CC(=O)Nc1ccccc1OCC(=O)c1cc(C)n(Cc2cccs2)c1C	102*	5	-12	1.4
SMILES	Mac1 fbg inh	HePTP inhibitor	Mac1 fbg enh	PLAP activator
O=C(Nc1ccc2c(c1)N(Cc1ccccc1)C(=O)c1ccccc1S2)NC1CC1	18	/	8	2.1*
COc1cc(OC)cc(C(=O)Nc2ccccc2Br)c1	/	-8	/	/
O=C1NC(=O)/C(=C\c2ccccc2Oc2ccc(F)c(F)c2)S1	85*	/	-8	1
O=C(COc1ccccc1Cl)NC(=O)NC1CCCC1	-3	1	4	0.7
COc1ccc2nc(NC(=O)C(NS(=O)(=O)c3cccs3)C(C)C)sc2c1 (centres undefined)	-2	14	1	2.2*
O=C(O)CCN1C(=O)/C(=C/c2ccc(-c3ccc([N+](=O)[O-])cc3)o2)SC1=S	/	5	/	/
Cc1nc(NCc2ccco2)c2c(C)c(C)sc2n1	83*	/	-6	1.7
CN(C)/C=C/C=C/C=C1\CCC/C(=C\C=C\N(C)C)C1=O	/	-1	/	/
c1ccc(-c2nnc(-c3ccccn3)nc2NC2CCCCC2)cc1	-3	/	-1	2.4*
Cc1ccc(-c2cc(-c3ccccc3[N+](=O)[O-])[nH]n2)c(O)c1	/	/	/	2*
Cc1ccc(S(=O)(=O)C(C#N)c2nc3ccccc3nc2N2CCCC2)cc1 (centres undefined)	25	-2	-1	1.4
CSc1nc(NCCOCCO)c2sc3nc(-c4ccco4)c4c(c3c2n1)CCC4	-18	28	68	1.4
CCc1[nH]nc(C(=O)N/N=C/c2cccnc2)c1C	/	-2	/	/
O=C(COc1ccccc1Cl)NNC(=O)C1CCCO1 (centres undefined)	-24	/	-4	2*
CCc1nc(SCC(=O)NNC(=O)C2CCCCC2)c2ccccc2n1	/	/	/	1.7
CCOC(=O)c1ccc(Nc2ncnc3nc[nH]c23)cc1	12	5	-2	1.2
Nc1ncnc2nc(Sc3ccc(Cl)cc3)[nH]c12	4	12	6	1
CCNC(=S)N1CCC(c2nc3ccccc3s2)CC1	/	/	/	0.9
O=C(CN(c1ccc(F)cc1)S(=O)(=O)c1ccccc1)N1CCCCCC1	/	2	/	/
Cc1cc(C)c2c(c1)NC(c1ccc([N+](=O)[O-])cc1)C1CC=CC21 (centres undefined)	/	8	/	/
Cc1cc(F)ccc1S(=O)(=O)Nc1ccccc1C(=O)Nc1ccccc1N1CCOCC1	/	/	/	1.2
Cc1cc(NC(=O)CSc2nc3ccc(Cl)cc3[nH]2)no1	-3	/	-5	2.7*
Cc1cc(OCC(=O)Nc2ccncc2)ccc1Br	77*	4	-10	1
Cc1ccc(C(=O)C[n+]2cccc(C(N)=O)c2)cc1[N+](=O)[O-]	/	7	/	/
Cc1ccccc1-c1cc(C(=O)Nc2sc(C(=O)OC(C)C)c(C)c2C#N)c2ccccc2n1	95*	/	-6	1.4
COC(=O)/C=C1\S/C(=N/NC(=O)c2ccccc2)NC1=O	-2	/	-3	2.5*
CCOC(=O)c1cn(-c2ccc(F)c(F)c2F)c2c(F)c(F)c(F)cc2c1=O	-8	/	-4	0.8
O=C(Nc1ccc(Cl)cc1)Nc1ccc2c(c1)OCCO2	/	105*	/	/
Cc1ccc(C(=O)Nc2ccc(-c3nc4cc5ccccc5cc4[nH]3)cc2)cc1[N+](=O)[O-]	/	56*	/	/
